# Giardia killer = kills Giardia lamblia | Giardia lamblia trophozoite viability | activity change, % at 7.66 µM, hits read low | actives 0.15% (n = 340,000) | AID 540267; in the data active = activity change below about -80%; inconclusive = between about -30% and that limit;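 note: parasites exposed to compound for two days anaerobically before the ATP read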
#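 Each well holds 100 Giardia trophozoites and compound. After two days (48 hrs) at 37 deg C in anaerobic conditions, ATP is quantified by luminescence.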
# ELG1 DNA repair = inhibitors of ELG1-dependent DNA repair in HEK293T cells | HEK293T ELG1-luciferase reporter, luminescence, 16 h; DNA damage induced by 5-fluorouridine | Potency, µM (top dose mostly 46.1 µM), inactives show top-dose activity change, negative = inhibition, hits mostly inhibitors | actives 2.3% (n = 330,000) | AID 504467; note: potency is the fitted concentration of half-maximal effect; nearly all actives have a fitted effect of over 55% in size
#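 HEK293T cells expressing luciferase-tagged ELG1 (2,000/well) received 5-Fluorouridine plus compound or DMSO for 16 hr at 37 °C. Luciferase was read by ONE-Glo luminescence after 30 min at room temperature.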
# TDP1 block = blocks human tyrosyl-DNA phosphodiesterase 1; recombinant TDP1, AlphaScreen DNA substrate cleavage; actives 0.28% (n = 350,000); Potency, µM (series often up to 130 µM), for the others: at the highest dose activity change, negative = inhibition, hits mostly inhibitors; AID 485290; Q9NUW8; note: potency is the fitted concentration of half-maximal effect; nearly all actives have a fitted effect of over 40% in size
# Target sequence (Q9NUW8 whole entry, looked up): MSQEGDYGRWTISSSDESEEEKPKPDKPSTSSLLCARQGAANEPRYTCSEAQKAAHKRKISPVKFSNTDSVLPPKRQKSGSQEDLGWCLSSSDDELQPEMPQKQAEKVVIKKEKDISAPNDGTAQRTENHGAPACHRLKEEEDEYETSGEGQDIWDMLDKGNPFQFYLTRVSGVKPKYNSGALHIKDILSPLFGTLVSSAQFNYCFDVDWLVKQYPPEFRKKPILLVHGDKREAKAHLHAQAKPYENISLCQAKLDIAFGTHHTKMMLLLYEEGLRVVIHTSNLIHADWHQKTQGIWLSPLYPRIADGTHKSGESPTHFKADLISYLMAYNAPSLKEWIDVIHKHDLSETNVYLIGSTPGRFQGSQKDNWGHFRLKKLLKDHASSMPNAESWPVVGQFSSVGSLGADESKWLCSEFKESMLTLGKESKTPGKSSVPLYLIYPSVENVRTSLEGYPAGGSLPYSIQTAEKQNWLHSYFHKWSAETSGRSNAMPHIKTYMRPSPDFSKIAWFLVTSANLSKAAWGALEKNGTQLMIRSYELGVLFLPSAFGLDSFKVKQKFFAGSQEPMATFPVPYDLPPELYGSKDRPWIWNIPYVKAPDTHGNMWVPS
#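 Compounds were preincubated with Tdp1 (1 nM final) for 15 min at room temperature before substrate (15 nM final) started a 5 min reaction; beads (10 ug/ml final) were then added for 10 min before AlphaScreen detection.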
# DT40 TDP1 CPT = DT40-hTDP1 cell growth loss with CPT. AID 686979. chicken DT40 Tdp1-/-;hTDP1 cells + 20 nM CPT, ATP luminescence, 48 h. Potency, µM (doses to about 46.2 µM), without a hit: at the highest dose activity change, negative = growth inhibition, most hits filed as inhibitors. actives 12% (n = 420,000); note: potency is the fitted concentration of half-maximal effect; nearly all actives have a fitted effect of over 55% in size
#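 Chicken DT40 Tdp1-/- cells stably complemented with human TDP1 were seeded at 400 cells/well in medium containing 20 nM camptothecin, exposed to pin-transferred compounds, and grown at 37 °C for at least 48 hr. Viability was read as ATP luminescence.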
# IL1B secr inh = inflammasome signaling inhibition, IL-1 beta readout; actives 4.7% (n = 360,000); THP-1 LPS/ATP IL-1B secretion, AlphaLISA, 16 h; active compounds read low; activity change, % at 57.5 µM; in the data active = activity change below about -50%; inconclusive = mostly about -30% to -49%
#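 Secreted IL-1B measured by AlphaLISA bead assay after 16 h compound exposure of THP-1 cells; compounds (final up to 57.5 uM) added 1 h before LPS (250 ng/mL) and ATP (1.25 mM) stimulation; lower signal means less secretion.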
# DT40 TDP1 no CPT = qHTS for Inhibitors of human tyrosyl-DNA phosphodiesterase 1 (TDP1): qHTS in cells in absence of CPT. Potency, µM (highest dose often 46.2 µM), inactives show at the top dose activity change, negative = growth inhibition, actives largely listed as inhibitors. actives 15% (n = 420,000). DT40 Tdp1-/- hTDP1 cells, no CPT, ATP luminescence, 48 h; note: potency is the fitted concentration of half-maximal effect; nearly all actives have a fitted effect of over 55% in size
#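 Luminescent ATP content (CellTiter-Glo) served as the growth readout. Knockout chicken DT40 cells expressing human TDP1 were exposed to compounds without camptothecin for a minimum 48 hr at 37 °C.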
# * marks the source's active call; other numbers are inactive results; ? = inconclusive; / = not tested or not shown; [ ] = remark or other dose. Compounds with a hit are over-represented: about 19% of the library has one in this group of screens. Unless noted, calls come from the whole dose curve; as a rule, active = well fitted curve in the direction sought with a large enough effect; inconclusive = small, poorly fitted or top-dose-only effect, or another doubt; inactive = no such curve, though single readings can be large; an effect the other way counts as inactive or inconclusive. % is set by controls: 0 for no effect and ±100 for the full control effect.
SMILES,Giardia killer,ELG1 DNA repair,TDP1 block,DT40 TDP1 CPT,IL1B secr inh,DT40 TDP1 no CPT
Cc1ccc2nc(NC(=O)CCn3c(=O)sc4ccccc43)sc2c1,21,-10%,2%,18µM*,27,?
CCn1cc([N+](=O)[O-])c(C(=O)N2N=C3/C(=C/c4cccs4)CCCC3C2c2cccs2)n1 (stereo not given),0,?,-5%,?,-5,?
c1ccc(-c2ccc(-c3nc(-c4ccccn4)no3)cc2)cc1,?,?,-4%,12µM*,-4,10µM*
Cc1ccc(S(=O)(=O)CCC(=O)N(CCCN2CCOCC2)c2nc3ccccc3s2)cc1,-3,1%,5%,2.3µM*,-72*,2.9µM*
CN(Cc1ccccc1)C(=O)[C@@H]1CCCN1C(=O)[C@@H]1CCCN1C(=O)c1cccc2ccccc12,/,/,/,?,12,18µM*
CCn1cc(C(=O)NCc2ccccc2Cl)c(=O)c2cc(S(=O)(=O)N3CCc4ccccc4C3)ccc21,/,/,-2%,-18%,/,?
CC(C)C[C@H]1CN=C(Nc2ccccc2)N1CC1CCCCCC1,-28,-18%,-4%,?,-6,21µM*
COc1cc(NC(=O)c2ccc(-c3nc(COc4ccccc4)c(C)o3)cc2)cc(OC)c1,/,/,-3%,9.2µM*,/,10µM*
CCCCCCCCOC(=O)C[N+](C)(C)C/C=C(/C)Cl,-2,0%,-3%,16µM*,-18,10µM*
O=C1CC(c2nc(-c3ccc(Cl)cc3)no2)CN1c1ccc2c(c1)OCCO2 (stereo not given),/,/,6%,-28%,/,-27%
COc1ccc(CN(C(=O)c2ccc(OCC(C)C)cc2)C2CCS(=O)(=O)C2)cc1 (stereo not given),/,/,5%,12µM*,/,?
O=C(Cc1ccc(Cl)cc1)NCC(=O)N1CCN(c2ccccc2)CC1,-15,-25%,6%,29µM*,0,23µM*
COc1ccc(CCNC(=O)C(=O)NCC2OCCN2S(=O)(=O)c2ccccc2)cc1 (stereo not given),-19,-4%,/,?,-2,?
CSc1cnn(Cc2ccccc2)c(=O)c1SCc1ccccc1,-1,6%,-1%,?,0,?
CCCCCCn1c(=O)n2n(c1=O)C[C@]1(OC(=O)NCc3ccccc3)CN(S(=O)(=O)c3ccc(C)cc3)C[C@]1(O)C2,/,/,/,?,-24,15µM*
CC1=NNC(=O)C1CC(=O)N/N=C(\C)c1ccco1 (stereo not given),2,-11%,3%,-12%,29,2%
COc1cccc(-c2noc(-c3ccoc3C)n2)c1,-2,?,-3%,7%,35,-14%
CCOC(=O)c1c(N)sc(C)c1-c1ccccc1,/,/,17%,/,/,/
Cc1ccc(S(=O)(=O)NCCc2nnc3ccc(SCC(=O)Nc4ccc(OC(F)(F)F)cc4)nn23)cc1,/,/,-3%,?,/,-25%
CCOc1ccc(CC(=O)NCC(c2cccs2)S(=O)(=O)c2ccc(F)c(C)c2)cc1 (stereo not given),/,/,4%,0%,/,-12%
CN(CC(=O)Nc1cccc(F)c1)C(=O)c1ccccc1OCC(=O)Nc1cccc(C(F)(F)F)c1,2,?,0%,?,2,?
CCOc1cc(C(=O)Nc2ccc(NC(=O)c3cc4ccccc4o3)c(OC)c2)cc(OCC)c1OCC,/,/,2%[12.3 µM],?,/,?
CCCn1c2ccccc2c2cnn(CC(=O)NCC3CCN(Cc4ccc(F)cc4)CC3)c(=O)c21,/,/,6%,?,/,?
COc1ccc(N2CCN(C(=O)c3cccc(Cn4cc(Cl)cn4)c3)CC2)cc1,-9,/,7%,?,-4,23µM*
CCOc1ccc(-c2noc(-c3cccnc3)n2)cc1OCC,-9,18%,7%,-7%,/,?
SMILES,Giardia killer,ELG1 DNA repair,TDP1 block,DT40 TDP1 CPT,IL1B secr inh,DT40 TDP1 no CPT
CSc1nc(N)c2ncn([C@@H]3O[C@H](COP(=O)(O)OP(=O)(O)OP(=O)(O)O)[C@H](O)[C@H]3O)c2n1,/,/,-6%[56.1 µM],/,/,/
Cc1occc1C(=O)N/N=C/c1cccs1,-27,?,0%,-10%,-8,-19%
CCCc1ccc(OCC(=O)Nc2sc3c(c2C(=O)OCC)CCC(C(C)(C)C)C3)cc1 (stereo not given),/,/,-1%[12.3 µM],-4%,/,-3%
O=C(COc1ccc(-n2cnnn2)cc1)Nc1ccc(F)c(F)c1,3,-1%,0%,-30%,-13,-23%
COc1cc(/C=C(\CCC(=O)O)c2nc3ccccc3s2)ccc1OCC(=O)Nc1c(Cl)cccc1Cl,-5,?,28µM*,16µM*,0,?
N#Cc1nc(COc2ccc(Br)cc2)oc1N1CCCCCC1,-14,1%,7%,15µM*,-21,16µM*
COc1cccc(-c2cnc(C(O)c3ccc(F)cc3)[nH]2)c1 (stereo not given),/,/,/,-12%,21,-12%
CSCC[C@H](NC(=O)CNC(=O)CNC(=O)[C@H](CO)NC(=O)[C@H](CCCNC(=N)N)NC(=O)[C@H](CO)NC(=O)[C@H](CC(C)C)NC(=O)[C@H](CC(C)C)NC(=O)CNC(=O)[C@H](C)NC(=O)[C@H](CC(C)C)NC(=O)[C@H](CCCNC(=N)N)NC(=O)[C@H](Cc1cnc[nH]1)NC(=O)[C@@H](NC(=O)[C@@H](N)C(C)C)[C@@H](C)O)C(=O)N[C@H](C(=O)N[C@@H](CCCCN)C(=O)N[C@@H](CO)C(=O)N[C@@H](CC(N)=O)C(=O)N[C@@H](Cc1ccccc1)C(=O)N[C@H](C(=O)N1CCC[C@H]1C(=O)N[C@H](C(=O)N[C@@H](CC(N)=O)C(=O)N[C@H](C(=O)NCC(=O)N[C@@H](CO)C(=O)N[C@@H](CCCCN)C(=O)N[C@@H](C)C(=O)N[C@@H](Cc1ccccc1)C(N)=O)C(C)C)[C@@H](C)O)C(C)C)C(C)C,/,/,11%,/,/,/
COCCCNCCOCCOc1ccc(Cl)cc1C(C)(C)C,2,-13%,-6%,16µM*,-14,10µM*
Cn1cc(CN2CCOc3ccc(C(O)C4CCCCC4)cc3C2)cn1 (stereo not given),/,/,/,?,/,12µM*
Cc1cc(Cl)c2oc(C(=O)NCC(C)(C)N3CCOCC3)c(C)c2c1,7,?,1%,23µM*,50,?
COc1ccc(/C=C/c2ccccn2)cc1,/,/,/,?,/,-103%
CCN(CC)C(=O)c1cccc(-c2ccc(OC)cc2)c1,-11,?,5%,-28%,-5,22%
CCOC(=O)c1c(C)n(C)c2cc(Br)c(C)cc12,7,-17%,-3%,-7%,0,-12%
CCO[C@H]1OC(C(=O)N2CCN(Cc3ccccc3)CC2)=C[C@@H](c2ccc(C(F)(F)F)cc2)[C@@H]1CCCO,-9,-16%,3%,21µM*,-60*,15µM*
Cc1cc(C(=O)Nc2cccc(S(=O)(=O)N3CCOCC3)c2)c2ccccc2n1,-6,?,0%,?,23,23µM*
Nc1ccc(C(=O)Nc2cccc(N)c2)cc1,2,?,-3%,-12%,18,-20%
COc1ccccc1CN1C(=O)CN(C2CCCCCC2)C(=O)C1c1ccc(C)cc1 (stereo not given),/,/,10%,16µM*,/,21µM*
COc1ccccc1NC(=O)CSc1nccn1Cc1ccc(F)cc1,15,8%,7%,?,18,?
CCOc1ccc(S(=O)(=O)NCc2ccccc2)cc1C(N)=O,19,?,-3%,?,-8,?

# Assay outcomes as filed in PubChem BioAssay.
